The list is not random: actives were taken first. Their share in the collection is about 3.4%.
NTR1 ag – agonists of human NTR1, primary screen, imaging, U2OS cells, beta-arrestin-GFP, high content. Neurotensin receptor type 1 (Homo sapiens), P30989. NTR1-U2OS beta-arrestin-GFP spot imaging, agonist mode. activation, % at 20 µM. actives 0.17% (n = 330,000). AID 493036, 2011;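 active means activation at or above 40% of the spot to cytoplasm intensity ratio, with at least 20 cells analyzed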
MEKK2 mut-MEK5 – MEK5 binding signal on mutant MEKK2 PB1, primary screen, biochemical, multiplex bead flow cytometry, Alexa488-MEK5. Alexa488-MEK5 binding to MEKK2 mutant. percent response, % at 10 µM. actives 0.35% (n = 290,000); in the data active means percent response above about 24%, passing the limit was not always enough
MEKK2 WT-MEK5 – modulators of MEK5 binding to wildtype MEKK2, primary screen, biochemical, multiplex bead flow cytometry, Alexa488-MEK5. Mitogen-activated protein kinase kinase kinase 2 (Homo sapiens), Q9Y2U5. actives 1.1% (n = 290,000). AID 1531, 2009. Alexa488-MEK5 binding to MEKK2 WT; actives lie on both sides. binding response (% of control), % at 10 µM; in the data active means binding response below about 67% or above about 130%
ANO1 activ – TMEM16A chloride channel activators or potentiators, primary screen, cell-based, HTS; Anoctamin-1 (Mus musculus), Q8BHY3; HEK293 TMEM16A/YFP-H148Q/I152L, iodide quench fluorescence; hits give low values; B-score at 10 µM; actives 0.3% (n = 340,000);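 active means fluorescence-ratio B-score plate-corrected deviation score at least 3 library SD below zero, with starting fluorescence score within 5 deviations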;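 further: channel opened by trigger with iodide after compound preincubation; score built on the fluorescence ratio of max minus min over baseline; more negative score means more quench and so TMEM16A activation or potentiation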
MEKK3 PB1 HTS – modulators of MEKK3-MEK5 PB1 binding, primary screen, biochemical, wildtype MEKK3, multiplex bead flow cytometry, Alexa488-MEK5 | Mitogen-activated protein kinase kinase kinase 3 (Homo sapiens), Q99759 | bead-based flow cytometry, Alexa488-MEK5 binding to MEKK3; actives lie on both sides; 0 = blocked by unlabeled MEK5, 100 = vehicle | binding response (% of control), % at 10 µM | actives 1.4% (n = 290,000) | AID 1529, 2009;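 active means binding response more than 3 SD above or below the average of its plate-row segment, actives on both sides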;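 further: Alexa488 bead fluorescence after subtracting the streptavidin-only scavenger bead signal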
Target sequence (Q99759 whole entry, looked up): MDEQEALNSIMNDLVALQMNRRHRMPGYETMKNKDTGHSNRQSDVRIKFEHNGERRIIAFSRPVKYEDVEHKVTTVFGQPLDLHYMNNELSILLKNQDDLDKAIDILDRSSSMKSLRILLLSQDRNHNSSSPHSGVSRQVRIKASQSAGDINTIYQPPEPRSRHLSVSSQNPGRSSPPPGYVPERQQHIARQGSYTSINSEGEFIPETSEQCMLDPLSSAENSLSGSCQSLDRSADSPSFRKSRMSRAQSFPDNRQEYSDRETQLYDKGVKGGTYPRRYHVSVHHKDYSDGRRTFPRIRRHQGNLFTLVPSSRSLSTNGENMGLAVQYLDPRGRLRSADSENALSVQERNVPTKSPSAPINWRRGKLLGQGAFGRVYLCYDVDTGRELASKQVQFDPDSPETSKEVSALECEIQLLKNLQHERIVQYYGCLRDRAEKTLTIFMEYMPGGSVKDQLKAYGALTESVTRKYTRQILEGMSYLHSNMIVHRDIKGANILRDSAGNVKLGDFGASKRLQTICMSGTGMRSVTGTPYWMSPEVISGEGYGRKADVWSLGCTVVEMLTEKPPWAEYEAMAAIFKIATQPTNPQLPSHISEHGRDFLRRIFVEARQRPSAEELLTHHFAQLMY
ANO1 block – TMEM16A chloride channel inhibitors, primary screen, cell-based, HTS; HEK293 TMEM16A/YFP iodide influx fluorescence, ionomycin; normalized B-score (activity score, 25-100; higher = stronger inhibition) at 10 µM; actives 1.2% (n = 310,000); AID 588511, 2011; Anoctamin-1 (Mus musculus), Q8BHY3;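 active means ratio plate-corrected score three or more library SD toward inhibition, starting fluorescence score within five deviations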;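 further: score derived from kinetic fluorescence span divided by baseline fluorescence per well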
A number is an active result; . = inactive; / = no result shown; [ ] = another dose, or the depositor's remark.

SMILES	NTR1 ag	MEKK2 mut-MEK5	MEKK2 WT-MEK5	ANO1 activ	MEKK3 PB1 HTS	ANO1 block
CCOc1cccc(C(=O)Nc2ccc3oc(Cc4ccc(Cl)cc4)nc3c2)c1	.	.	.	.	.	100
Cc1ccc(CN2C(=O)c3ccccc3NC2c2cc(Br)ccc2O)cc1 (centres undefined)	.	.	.	.	.	.
CCOc1cc(/C=C2\C(=O)N(CCc3ccc(OC)c(OC)c3)C(C)=C2C(=O)OC)ccc1O	.	.	.	.	60.0[inhibitor]	.
Cc1nn(S(=O)(=O)c2ccccc2)c(C)c1Sc1ccc([N+](=O)[O-])cc1	.	.	.	.	.	25
CCC1CCCCN1C(=O)c1cc(COc2ccc3ncccc3c2)on1 (centres undefined)	.	.	.	.	.	25
CC1CCCN(CCCNC(=O)c2cc3c(Cl)nc4ccccc4c3s2)C1 (centres undefined)	.	54	189	.	.	.
CCCCN=C1CC(C)(C)CC(=O)/C1=C(/O)CCCN1C(=O)c2ccccc2C1=O	.	.	.	.	.	.
Cc1ccc(NC(=O)C(OC(=O)c2ccccc2Cl)c2ccccc2)cc1Cl (centres undefined)	.	.	.	.	.	.
O=C(N/N=C1\C2CN3CCN(C2)CC1(c1ccccc1)C3)Nc1ccccc1	.	.	.	.	.	.
Oc1c(Cl)cc(Cl)cc1Sc1cc(Cl)cc(Cl)c1O	.	.	.	/	.	100
Fc1ccc(C(CCCn2nnc(-c3cccnc3)n2)c2ccc(F)cc2)cc1	.	.	.	.	.	100
O=C(Nc1nnc(-c2ccccc2F)s1)C1CCN(S(=O)(=O)c2ccc(Cl)cc2)CC1	.	.	.	.	.	.
CCCOc1nc2c(c(=O)n(C)c(=O)n2C)n1Cc1cccc2ccccc12	.	.	.	.	.	100
Cc1ccc(OCCn2cc(C#N)c3ccccc32)cc1	.	.	.	.	.	100
C#CCOCCOCCOCCNc1nc(N2CCN(C(=O)[C@H](Cc3ccc(O)cc3)n3cc([C@@H](N)C(C)CC)nn3)CC2)nc(N2CCN(C(=O)[C@H](CCCCN)n3cc([C@@H](N)CO)nn3)CC2)n1 (some centres undefined)	.	.	.	.	.	.
Cc1ccc(CNC(=O)C2CCN(S(=O)(=O)N3CCCC3)CC2)cc1	.	.	.	.	.	.
COc1ccc(S(=O)(=O)N2CCCCCC2)cc1C(=O)N(C)Cc1ccc(C(C)(C)C)cc1	.	.	.	.	.	25
Cc1[nH]c(C)c(S(=O)(=O)NCC(C)c2ccccc2)c1C(=O)N1CCCCC1 (centres undefined)	.	.	.	.	.	.
CC(=O)Nc1ccc(Nc2ncnc(N)c2[N+](=O)[O-])cc1	.	.	.	.	.	.
Cc1ccc(S(=O)(=O)NCC(c2ccccc2)N2CCN(c3ccc(F)cc3)CC2)cc1 (centres undefined)	.	.	.	.	.	/
COc1ccc(C2C(C#N)=C(N)Oc3cc(O)ccc32)cc1OC (centres undefined)	.	.	.	.	.	.
CCN(CC)CCNC(=O)c1ccc(NC(=O)Nc2cccc3ccccc23)cc1	.	30	140	.	.	.
O=C(Nc1ccccc1)/C(=C\c1ccccc1)NC(=O)c1ccco1	.	.	.	.	.	.
CCC(C)(C)NC(=O)C1CCN(S(=O)(=O)c2cccs2)CC1	.	81.0	296.0	.	.	/
COc1ccc(COC(=O)CCS(=O)(=O)c2ccc(C)cc2)cc1F	.	/	/	.	/	.
SMILES	NTR1 ag	MEKK2 mut-MEK5	MEKK2 WT-MEK5	ANO1 activ	MEKK3 PB1 HTS	ANO1 block
Cc1ccc(-n2c(-c3ccc(Br)cc3)c[n+]3c2CCc2ccc4cccnc4c2-3)cc1	/	.	153	.	.	100
Cc1ccc(S(=O)(=O)N2CCCN(c3nc4cc(C)ccc4cc3C#N)CC2)cc1	.	.	.	-14	.	.
Cc1c(C(=O)NCc2cccnc2)sc2nc(-c3ccc(F)cc3)cn12	.	.	.	-21.9	.	.
CCOC(=O)C1=C(CC)OC(N)=C(C#N)C1c1ccc(NC(C)=O)cc1 (centres undefined)	.	.	.	.	.	.
CC(Sc1nc2ccccc2c(=O)n1CC1CCCO1)C(=O)Nc1ccc(S(N)(=O)=O)cc1 (centres undefined)	.	/	/	.	/	.
CCc1ccccc1OCc1nnc(N)s1	.	.	.	.	.	25
C(C#CCCCCCCCCC[n+]1ccccc1)#CCCCCCCCCC[n+]1ccccc1	/	56	274	.	.	.
CC(C)NC(=S)NC(=O)/C=C/c1cccc2ccccc12	.	.	.	-6.8	.	.
O=C(c1ccco1)N1CCN(Cc2cc(=O)c(OCc3ccc([N+](=O)[O-])cc3)co2)CC1	.	/	/	.	/	.
CC(C#N)Sc1nnc(-c2ccccc2F)n1C1CC1 (centres undefined)	.	.	.	.	.	.
Cc1ccc(C)c(Nc2nc3c(S(=O)(=O)c4ccccc4)nnn3c3ccccc23)c1	.	.	.	.	.	.
OCCCNc1nc(-c2ccc(Cl)cc2)nc2ccccc12	.	.	.	-6.3	.	.
CCc1c(C)sc2nc(C(C)C)nc(SCC(=O)N3CCc4ccccc4C3)c12	.	.	.	/	.	100
CCOc1ccc(CN(C)c2nc(-c3cccnc3)nc3ccccc23)cc1OC	.	.	.	.	.	.

High-throughput results (PubChem)
